Compound activity as filed in PubChem BioAssay.
Most compounds without a hit are left out; they make up all but 3% or so of the library.
TRPM1 prom inh = MITF TRPM1 promoter inhibition in SK-MEL-5 cells | SK-MEL-5 TRPM1 promoter luciferase, 24 h | inhibition, % at 12.5 µM | actives 0.83% (n = 330,000);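 active means mean inhibition across replicates of 60% or more, whatever share of single replicates reaches that level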
Peg3 prom inh = reduces Peg3 promoter-driven luciferase expression in HeLa. HeLa PEG-Prom luciferase reporter, luminescence, overnight. inhibition, % at 20 µM. actives 1.7% (n = 360,000). AID 588405;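 active means inhibition of at least 50% at 20 µM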
KKLEB cytotox = CF airway cell cytotoxicity counter-screen | KKLEB CF airway cells viability, ATPlite luminescence, overnight; hits give low values; cells stimulated with P. aeruginosa culture filtrate | activity change (cytotoxicity), % at 5 µM | actives 0.36% (n = 360,000) | AID 602141;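 active means corrected activity change at or below -50% at 5 µM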
LMP1 NFkB inh = Epstein-Barr LMP1 NF-kappaB reporter inhibition; LMP1-induced NF-kappaB luciferase reporter cells, luminescence; inhibition, % at 12.5 µM; actives 0.69% (n = 350,000); in the data active means inhibition above about 41%;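 further: 0% = neutral control wells and 100% = reference inhibitor control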
HIF-2a inh = inhibitors of HIF-2a; 786-0 RCC cells HIF-2a reporter, luciferase luminescence, overnight; inhibition, % at 18.8 µM; actives 0.72% (n = 360,000); AID 624352;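 active means inhibition of the luminescence signal of 40% or more relative to plate controls, in a single-dose primary screen at 18.75 µM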
CF NFkB block = inhibitors of cystic fibrosis induced NF-kB; KKLEB NF-kB-GFP reporter, PAF-induced, GFP fluorescence overnight; actives 0.86% (n = 360,000); inhibition, % at 5 µM;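 active means at least 50% inhibition at 5 µM, scaled per plate between neutral and stimulator controls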;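 further: PAF is a Pseudomonas aeruginosa culture filtrate used as stimulus; plate controls were PAF-stimulated DMSO wells for no effect and unstimulated DMSO wells for full effect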
* marks the source's active call; other numbers are inactive results; . = not tested or not shown.

SMILES	TRPM1 prom inh	Peg3 prom inh	KKLEB cytotox	LMP1 NFkB inh	HIF-2a inh	CF NFkB block
O=C1C(Cl)=C(N2CCN(c3ccccc3[N+](=O)[O-])CC2)C(=O)c2ccccc21	26.7	100.5*	-11.4	-21.9	23.3	30.2
CC(C)CN1C(=O)CSCC1(C)C(=O)NC(C)C (stereo not drawn)	.	.	.	.	5.2	.
Clc1ccc(-c2cccs2)nn1	-1.7	-17.6	-8.6	2.7	1.2	-16.7
O=C(O)c1ccccc1Nc1cccc(OCc2ccc3ccccc3n2)c1	0.2	-10.7	-25.5	82.0*	-51.2	6.3
Cc1nc(Nc2ccccc2)c2oc3ccc(Cl)cc3c2n1	-31.5	-85.7	-4.9	-18.4	-129.8	-8.5
CCOc1cc(/C=C2\C(=O)ON=C2C)ccc1OCc1ccccc1	48.7	89.5*	2.3	5.7	67.0*	-16.4
Cc1ccc(-c2cc(N)n3nc(-c4ccc(C)cc4)cc3n2)cc1	-12.4	7.2	4.9	52.0*	-9.6	-2.4
CCn1cc(C(=O)NC(C)C23CC4CC(CC(C4)C2)C3)cn1 (stereo not drawn)	11.8	21.6	-8.7	3.1	18.5	6.2
c1ccc(CNc2nc(NCC3CC3)nc3cc(-c4ccccc4)sc23)cc1	.	83.3*	-3.2	.	-77.6	-11.4
CCCC(=O)NC(c1cccs1)c1cc(Cl)c2cccnc2c1O (stereo not drawn)	45.3	44.6	5.1	30.8	9.5	-13.6
COc1ccc2cc3c(N)nn(C(=O)c4cccc(F)c4)c3nc2c1	-5.3	7.6	-2.5	25.9	3.6	49.5
CC(=O)N1CCn2c3c(c4cc(C)ccc42)CCCC31 (stereo not drawn)	-14.5	-42.9	3.4	-6.7	-57.3	-9.7
COc1ccccc1C(O)c1ncc(-c2cccc3ccccc23)[nH]1 (stereo not drawn)	.	-8.3	-6.2	.	0.2	-5.5
CCOc1cc(N2CCOCC2)c(OCC)cc1NC(=O)c1nn(CC)c(=O)c2ccccc12	14.9	60.5*	-13.1	-5.9	-17.8	18.5
COc1ccccc1NC(=O)c1cnc(SCC(=O)NCC2CCCO2)n(C)c1=O (stereo not drawn)	68.1*	0.1	-3.4	-15.5	2.3	-6.6
COc1ccc(OC(=O)N2C/C(=C/c3ccccc3)C(=O)/C(=C\c3ccccc3)C2)cc1	86.0*	104.7*	-37.4	-24.0	59.5*	64.3*
Cc1ccc(C2=C(O)C(=O)C(c3ccc(C)cc3)=C(O)C2=O)cc1	5.8	-40.6	-8.4	-7.5	-3.7	55.6*
COc1ccc(C)cc1S(=O)(=O)N(C)CC(=O)N1CCCCCC1	-4.3	74.8*	6.2	3.2	6.7	-6.7
CCN(CC(=O)Nc1ccc(NC(C)=O)cc1)C(=O)c1ccc(Sc2nncn2C)c([N+](=O)[O-])c1	.	0.1	-4.5	3.1	9.4	0.9
C=CCn1c(=O)c(C(=O)Nc2ncccc2C)c(O)c2ccccc21	.	14.4	5.6	4.6	5.5	-17.4
Cc1c(C)n(CC(O)CN2CCN(C)CC2)c2ccccc12 (stereo not drawn)	3.2	-4.5	-1.9	59.9*	5.3	15.1
CC(=O)NC(c1cccs1)c1cc(F)c2cccnc2c1O (stereo not drawn)	43.8	36.1	7.2	53.2*	3.3	-2.3
COC(=O)c1c(NC(=O)c2ccc(C(=O)c3ccccc3)cc2)sc2c1CC(C)(C)NC2(C)C	.	94.0*	-21.1	-80.1	6.6	12.6
O=C1CCC(C(=O)OCC(=O)c2ccccc2)N1 (stereo not drawn)	0.3	-8.0	-6.0	6.6	8.9	6.6
CCN(C(C)=O)c1cnc(C=NNC(N)=S)c2ccccc12	48.2	53.6*	-0.1	-1.7	19.5	-26.7
SMILES	TRPM1 prom inh	Peg3 prom inh	KKLEB cytotox	LMP1 NFkB inh	HIF-2a inh	CF NFkB block
O=C(O)CCCCCCCC(=O)O	-4.8	0.9	-12.8	5.9	-0.3	-4.7
NS(=O)(=O)c1ccc(N=Nc2c[nH]c(=O)c(O)c2)cc1	3.0	16.9	0.7	3.9	41.1*	2.6
CC(C)N(C)c1ncnc2c1ncn2[C@H]1CN(Cc2ccc(F)cc2)C[C@@H](CO)O1	.	6.4	-4.3	.	12.5	-6.5
CC(C)CC1C(=O)N(Cc2cn(CCC3OCCCO3)nn2)CCS(=O)(=O)N1Cc1ccc(-c2ccc(Cl)c(Cl)c2)cc1 (stereo not drawn)	.	55.5*	-18.5	9.7	-32.5	35.2
CC(NC(=O)C1CCN(Cc2ccc(Oc3ccccc3)cc2)CC1)c1cccc2ccccc12 (stereo not drawn)	.	31.6	-18.3	.	2.0	17.9
CCC(=O)NC1=C(Cl)C(=O)C(NC(=O)CC)=C(Cl)C1=O	23.2	80.6*	-2.1	11.2	95.7*	37.3
O=C(NCC1CCCCC1)C1(CC2CC(c3cccc(Br)c3)=NO2)CCNCC1 (stereo not drawn)	65.1*	99.1*	-9.1	-2.2	-29.9	2.2
NC(=O)CC(NC(=O)Cc1ccc(Br)cc1)c1ccc(N2CCC(Br)CC2)c([N+](=O)[O-])c1 (stereo not drawn)	3.0	26.7	-14.8	-3.8	-7.7	-28.3
OC[C@@H]1CN(Cc2ccc3c(c2)OCO3)C[C@H](n2cnc3c(N4CCCC4)ncnc32)O1	.	3.6	-1.4	.	-5.5	-3.0
CN1CCN(c2ccc(S(=O)(=O)N3CCCCC3)cc2NC(=O)/C=C/c2ccc(Cl)c([N+](=O)[O-])c2)CC1	10.1	104.4*	-13.1	-2.8	6.1	23.9
CCOC(=O)c1ccc(NC(=S)N2CCSC2c2ccc(Cl)cc2)cc1 (stereo not drawn)	5.5	-11.9	15.0	-2.9	-18.6	13.9
Cc1ccc(S(=O)(=O)N2C[C@]3(O)C[C@@H]4C(=O)N(c5ccccc5)C(=O)[C@@H]4C[C@]3(OC(=O)Nc3cccs3)C2)cc1	.	-7.4	0.0	-18.7	5.8	18.3
C=CC[n+]1c(-c2ccc(OC)cc2)csc1NNC(=O)Nc1ccccc1	6.1	1.1	2.1	2.7	-80.0	9.0
CCc1nc2c(OCC3CCCCC3)cccn2c1N(C=O)Cc1ccc(OC)cc1	.	19.9	-13.3	.	13.8	28.2
CC(=O)Nc1ccc(S(=O)(=O)N2CCCC2)cc1	0.9	3.6	-2.0	71.2*	4.2	-1.5
COC(=O)[C@H]1C[C@@]2(O)CN(S(=O)(=O)c3ccc(C)cc3)C[C@@]2(OC(=O)NC2CCCC2)C[C@H]1C(=O)OC	.	-2.8	5.8	-3.6	11.0	10.0
O=C(NC(=S)Nc1nc2ccc(F)cc2s1)c1ccco1	-11.0	-166.0	-70.8*	-20.7	-211.6	-20.2
Cc1c(Cl)ccc2c(C(=O)NCCCn3nccc3C)cc(-c3ccccn3)nc12	7.4	12.7	18.0	-10.7	-2.5	-37.7
Cc1cc2c(cc1C)-n1nnnc1C(N1CCN(CC(=O)NC(C)C)CC1)C(=O)N2 (stereo not drawn)	.	.	.	.	-7.1	.
O=C(NCCCN1CCOCC1)C(=O)N/N=C/c1c2ccccc2cc2ccccc12	20.6	70.4*	-4.6	12.3	32.8	-14.6
